# Results taken from PubChem BioAssay (NCATS).
# “And” between values parts separate entries of the source, which are not always exact repeats. Equal entries are not always repeated. Unmarked numbers belong to inactive results. Records with an inconclusive call do not appear. Entries that show only a call come without a potency. More than one record can exist for a structure, and the calls need not agree. The source made the active and inactive calls. Unless noted, calls come from the whole dose curve; as a rule, active = well fitted curve in the direction sought with a large enough effect; inconclusive = small, poorly fitted or top-dose-only effect, or another doubt; inactive = no such curve, though single readings can be large; an effect the other way counts as inactive or inconclusive.
# Tests used:
# [1] = test system: UISO; test: qHTS assay to identify novel small-molecules to repurpose for Merkel cell carcinoma treatment (AID 1296009); details: MCC and control cell lines, CellTiter-Glo viability, 72 h; series mostly up to 46 µM; note: nearly all actives have a fitted effect of over 60% in size; note: potency is the fitted concentration of half-maximal effect
# Procedure, shortened: (§1)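 CellTiter-Glo luminescence after 72 hr compound exposure at 37 degree celsius gave cell viability. Libraries NPC and MIPE were run as 8- and 11-point dose responses; RLUs normalized to DMSO (negative) and no-cell (cytotoxicity) controls.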
# [2] = test system: WaGa; test: as above; details: MCC and control cell lines, CellTiter-Glo viability, 72 h; series mostly up to 46 µM
# Procedure, shortened: as §1
# [3] = test system: C33A; test: Primary qHTS to identify gynecologic anti-cancer compounds using libraries of approved drugs and bioactive compounds (AID 1345084); details: Gynecologic cancer cell panel viability, ATPlite luminescence, 48 h; series mostly up to 57.5 µM; note: nearly all actives have a fitted effect of over 55% in size; note: potency is the fitted concentration of half-maximal effect
# Procedure, shortened: (§2)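 Five-point cytotoxicity, 48 h drug exposure at 37 C, 5% CO2, on cells seeded 16 h beforehand. ATP content read by ATPlite luminescence.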
# [4] = test system: CASKI; test: as above; details: Gynecologic cancer cell panel viability, ATPlite luminescence, 48 h; series mostly up to 57.5 µM
# Procedure, shortened: as §2
# [5] = test system: Es-2; test: as above; details: Gynecologic cancer cell panel viability, ATPlite luminescence, 48 h; series mostly up to 57.5 µM
# Procedure, shortened: as §2
# [6] = test system: HeLa; test: as above; details: Gynecologic cancer cell panel viability, ATPlite luminescence, 48 h; series mostly up to 57.5 µM
# Procedure, shortened: as §2
# [7] = test system: Hek293T; test: as above; details: Gynecologic cancer cell panel viability, ATPlite luminescence, 48 h, control line for the selectivity index; series mostly up to 57.5 µM
# Procedure, shortened: as §2
# [8] = test system: JEG-3; test: as above; details: Gynecologic cancer cell panel viability, ATPlite luminescence, 48 h; series mostly up to 57.5 µM
# Procedure, shortened: as §2
# [9] = test system: OV90; test: as above; details: Gynecologic cancer cell panel viability, ATPlite luminescence, 48 h; series mostly up to 57.5 µM
# Procedure, shortened: as §2
# [10] = test system: PA-1; test: as above; details: Gynecologic cancer cell panel viability, ATPlite luminescence, 48 h; series mostly up to 57.5 µM
# Procedure, shortened: as §2
# [11] = test system: SKOV3; test: as above; details: Gynecologic cancer cell panel viability, ATPlite luminescence, 48 h; series mostly up to 57.5 µM
# Procedure, shortened: as §2
# [12] = test system: Tov-21-G; test: as above; details: Gynecologic cancer cell panel viability, ATPlite luminescence, 48 h; series mostly up to 57.5 µM
# Procedure, shortened: as §2
# [13] = test system: Tov112D; test: as above; details: Gynecologic cancer cell panel viability, ATPlite luminescence, 48 h; series mostly up to 57.5 µM
# Procedure, shortened: as §2
# [14] = Drug repurposing screens with cells derived from glioblastoma tumor samples (AID 1345199); details: GBM patient neurospheres viability, ATP luminescence, 48 h; note: nearly all actives have a fitted effect of over 40% in size; note: potency is the fitted concentration of half-maximal effect
# Procedure, shortened: (§3)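 Primary testing used CD133+ neurospheres from four GBM patients, seven concentrations, 48 h exposure and ATP-based viability; confirmation added three slower-growing patient lines.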
# [15] = test system: astro; test: as above; details: viability, ATP luminescence, 48 h; series mostly up to 45.9 µM
# Procedure, shortened: as §3
# [16] = molecular target: Nuclear receptor subfamily 1 group I member 2 (Rattus norvegicus) (UniProt Q9R1A7); test: qHTS assay for small molecule activators of the rat pregnane X receptor (rPXR) signaling pathway (AID 651751; call rule not given here); details: rPXR reporter cells, luciferase (One-Glo), 24 h
# Nuclear receptor subfamily 1 group I member 2 (Rattus norvegicus), sequence (Q9R1A7 whole entry, looked up): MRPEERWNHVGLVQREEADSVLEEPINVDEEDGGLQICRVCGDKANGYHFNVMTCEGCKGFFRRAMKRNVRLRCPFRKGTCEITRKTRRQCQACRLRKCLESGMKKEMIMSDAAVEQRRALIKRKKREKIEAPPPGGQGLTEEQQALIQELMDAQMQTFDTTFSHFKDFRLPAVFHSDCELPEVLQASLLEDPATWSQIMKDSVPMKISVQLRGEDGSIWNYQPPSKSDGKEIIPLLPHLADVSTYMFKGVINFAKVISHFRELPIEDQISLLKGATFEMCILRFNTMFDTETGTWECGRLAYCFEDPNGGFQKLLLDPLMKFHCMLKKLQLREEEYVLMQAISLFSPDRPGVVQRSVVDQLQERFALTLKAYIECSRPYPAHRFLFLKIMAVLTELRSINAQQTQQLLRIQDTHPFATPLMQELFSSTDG
# [17] = test system: CAOV3; test: Primary qHTS to identify gynecologic anti-cancer compounds using libraries of approved drugs and bioactive compounds (AID 1345084); details: Gynecologic cancer cell panel viability, ATPlite luminescence, 48 h; series mostly up to 57.5 µM; note: nearly all actives have a fitted effect of over 55% in size; note: potency is the fitted concentration of half-maximal effect
# Procedure, shortened: as §2
# [18] = qHTS assay for small molecule activators of the human pregnane X receptor (PXR) signaling pathway (AID 720659; call rule not given here)
# [19] = at 45.9 µM (top of the series), tumour line B
# [20] = at 45.9 µM (top of the series), tumour line D
# [21] = at 46 µM (top of the series), tumour line A
structure (smiles),measurement,setting,value
CCCCCCC(=O)CCCCCC/C=C/C[C@@H](O)[C@H](O)[C@@](N)(CO)C(=O)O,Potency,[1],inactive
same,Potency,[2],inactive
same,Potency,[3],inactive
same,outcome,[4],inactive
same,Potency,[5],inactive
same,Potency,[6],inactive
same,outcome,[7],inactive
same,outcome,[8],inactive
same,Potency,[9],inactive
same,Potency,[10],inactive
same,outcome,[11],inactive
same,Potency,[12],inactive
same,Potency,[13],inactive
same,"activity, negative = cell killing",[14]; [19],-13.1% and -22.4%
same,"activity, negative = cell killing",[14]; [20],-26.9% and -22.9%
same,Potency,[14]; tumour line A,35500 nM (active)
same,Potency,[15],inactive
COC(=O)C(Cl)C(=O)OC,Potency,[1],inactive
same,Potency,[2],inactive
same,Potency,[3],inactive
same,outcome,[4],inactive
same,Potency,[5],inactive
same,Potency,[6],inactive
same,outcome,[7],inactive
same,outcome,[8],inactive
same,Potency,[9],inactive
same,Potency,[10],inactive
same,outcome,[11],inactive
same,Potency,[12],inactive
same,Potency,[13],inactive
same,"activity, negative = cell killing",[14]; [19],-9.36%
same,"activity, negative = cell killing",[14]; [20],-17%
same,"activity, negative = cell killing",[14]; [21],-23.7%
same,Potency,[15],inactive
CN1C(=O)COc2c(C(=O)NC3CN4CCC3CC4)cc(Cl)cc21 (stereo not drawn),Potency,[1],inactive
same,Potency,[2],inactive
same,Potency,[3],inactive
same,outcome,[4],inactive
same,Potency,[5],inactive
same,Potency,[6],inactive
same,outcome,[7],inactive
same,outcome,[8],inactive
same,Potency,[9],inactive
same,Potency,[10],inactive
same,outcome,[11],inactive
same,Potency,[12],inactive
same,Potency,[13],inactive
same,Potency,[14]; tumour line A,22400 nM (active)
same,Potency,[15],inactive
COP(=S)(OC)Oc1ccc(S(=O)(=O)N(C)C)cc1,Potency,[1],inactive
same,Potency,[2],inactive
same,Potency,[3],inactive
same,outcome,[4],inactive
same,Potency,[5],inactive
same,Potency,[6],inactive
same,outcome,[7],inactive
same,outcome,[8],inactive
same,Potency,[9],inactive
same,Potency,[10],inactive
same,outcome,[11],inactive
same,Potency,[12],inactive
same,Potency,[13],inactive
same,"activity, negative = cell killing",[14]; [19],-4.11%
same,"activity, negative = cell killing",[14]; [20],-25%
same,"activity, negative = cell killing",[14]; [21],-29.3%
same,Potency,[15],inactive
COc1cccc2c1C(=O)c1c(O)c3c(c(O)c1C2=O)C[C@@](O)(C(=O)CO)CC3OC1CC(N2CCOC(OC)C2)C(O)C(C)O1 (stereo partly drawn),Potency,[1],18.8 nM (active)
same,Potency,[2],23.7 nM (active)
same,Potency,[3],282 nM (active)
same,Potency,[6],224 nM (active)
same,Potency,[9],447 nM (active)
same,Potency,[12],100 nM (active)
same,Potency,[13],100 nM (active)
CCN[C@@H](C)Cc1ccccc1,Potency,[1],inactive
same,Potency,[2],inactive
same,Potency,[3],inactive
same,outcome,[4],inactive
same,Potency,[5],inactive
same,Potency,[6],inactive
same,outcome,[7],inactive
same,outcome,[8],inactive
same,Potency,[9],inactive
same,Potency,[10],inactive
same,outcome,[11],inactive
same,Potency,[12],inactive
same,Potency,[13],inactive
same,"activity, negative = cell killing","[14]; at 108 µM (top of the series), tumour line B",-6.22%
same,"activity, negative = cell killing","[14]; at 108 µM (top of the series), tumour line D",-20.9%
same,Potency,[15],inactive
CCC(C)(C)c1ccc(O)cc1,Potency,[1],inactive
same,Potency,[2],inactive
same,Potency,[3],inactive
same,outcome,[4],inactive
same,Potency,[5],inactive
same,Potency,[6],inactive
same,outcome,[7],inactive
same,outcome,[8],inactive
same,Potency,[9],inactive
same,Potency,[10],inactive
same,outcome,[11],inactive
same,Potency,[12],inactive
same,Potency,[13],inactive
same,"activity, negative = cell killing",[14]; [19],-7.41%
same,"activity, negative = cell killing",[14]; [20],13.4%
same,"activity, negative = cell killing",[14]; [21],-14.1%
same,"activity, negative = cell killing","[14]; at 46.1 µM (top of the series), tumour line C",-3.53%
same,Potency,[15],inactive
same,max response,[16],1.88% and -0.811%
COC(=O)[C@@H](N)CCCN/C(N)=N/[N+](=O)[O-],Potency,[1],inactive
same,Potency,[2],inactive
same,Potency,[3],inactive
same,outcome,[4],inactive
same,Potency,[5],inactive
same,Potency,[6],inactive
same,outcome,[7],inactive
same,outcome,[8],inactive
same,Potency,[9],inactive
same,Potency,[10],inactive
same,outcome,[11],inactive
same,Potency,[12],inactive
same,Potency,[13],inactive
same,"activity, negative = cell killing",[14]; [19],0.524%
same,"activity, negative = cell killing",[14]; [20],-1.49%
same,"activity, negative = cell killing",[14]; [21],-15.6%
same,Potency,[15],inactive
O=C(N/N=C/c1ccc([N+](=O)[O-])o1)c1cc([N+](=O)[O-])cc([N+](=O)[O-])c1O,Potency,[1],inactive
same,Potency,[3],inactive
same,outcome,[4],inactive
same,Potency,[5],inactive
same,Potency,[6],inactive
same,outcome,[7],inactive
same,outcome,[8],inactive
same,Potency,[9],inactive
same,Potency,[10],inactive
same,outcome,[11],inactive
same,Potency,[12],inactive
same,Potency,[13],inactive
same,"activity, negative = cell killing",[14]; [19],-13.9%
same,"activity, negative = cell killing",[14]; [20],-24.1%
CCCCCCCCCC(=O)O[C@H]1CC[C@H]2[C@@H]3CCC4=CC(=O)CC[C@@H]4[C@H]3CC[C@]12C,Potency,[1],inactive
same,Potency,[3],inactive
same,outcome,[17],inactive
same,outcome,[4],inactive
same,Potency,[5],inactive
same,Potency,[6],inactive
same,outcome,[7],inactive
same,outcome,[8],inactive
same,Potency,[9],inactive
same,Potency,[10],inactive
same,outcome,[11],inactive
same,Potency,[12],inactive
same,Potency,[13],inactive
same,"activity, negative = cell killing",[14]; [19],-3.32%
same,"activity, negative = cell killing",[14]; [20],-5.94%
same,Potency,[15],inactive
CC(C)c1c(CN(C)C(C)Cc2ccccc2)n(C)n(-c2ccccc2)c1=O (stereo not drawn),Potency,[1],inactive
same,Potency,[2],inactive
same,Potency,[3],inactive
same,outcome,[4],inactive
same,Potency,[5],inactive
same,Potency,[6],inactive
same,outcome,[7],inactive
same,outcome,[8],inactive
same,Potency,[10],inactive
same,outcome,[11],inactive
same,Potency,[12],inactive
same,Potency,[13],inactive
same,"activity, negative = cell killing","[14]; at 21.2 µM (top of the series), tumour line B",-20.9%
same,"activity, negative = cell killing","[14]; at 21.2 µM (top of the series), tumour line D",-18.5%
same,Potency,[14]; tumour line A,11200 nM (active)
same,Potency,[15],inactive
O=C1CN=C(c2ccccc2)c2cc([N+](=O)[O-])ccc2N1,Potency,[1],inactive
same,Potency,[2],inactive
same,Potency,[3],inactive
same,outcome,[4],inactive
same,Potency,[5],inactive
same,Potency,[6],inactive
same,outcome,[7],inactive
same,outcome,[8],inactive
same,Potency,[9],inactive
same,Potency,[10],inactive
same,outcome,[11],inactive
same,Potency,[12],inactive
same,Potency,[13],inactive
same,"activity, negative = cell killing",[14]; [19],-7.18%
same,"activity, negative = cell killing",[14]; [20],-17.8%
same,Potency,[15],inactive
COP(=S)(OC)Oc1ccc(SC)c(C)c1,Potency,[1],inactive
same,Potency,[2],inactive
same,Potency,[3],inactive
same,outcome,[4],inactive
same,Potency,[5],inactive
same,Potency,[6],inactive
same,outcome,[7],inactive
same,outcome,[8],inactive
same,Potency,[9],inactive
same,outcome,[11],inactive
same,Potency,[12],inactive
same,Potency,[13],inactive
same,"activity, negative = cell killing",[14]; [19],-12.6%
same,"activity, negative = cell killing",[14]; [20],-10.9%
same,"activity, negative = cell killing",[14]; [21],-25.3%
same,max response,[16],-3.65% and 2.94%
same,outcome,[18],inactive
O=C(Nc1ccc(Br)cc1)c1cc(Br)cc(Br)c1O,Potency,[1],inactive
same,Potency,[3],inactive
same,outcome,[17],inactive
same,outcome,[4],inactive
same,outcome,[7],inactive
same,Potency,[10],inactive
same,outcome,[11],inactive
same,Potency,[12],inactive
same,Potency,[13],inactive
same,Potency,[15],7080 nM (active)
NC(=O)c1cc([N+](=O)[O-])cc([N+](=O)[O-])c1,Potency,[1],inactive
same,Potency,[2],inactive
same,Potency,[3],inactive
same,outcome,[4],inactive
same,Potency,[5],inactive
same,Potency,[6],inactive
same,outcome,[7],inactive
same,Potency,[9],inactive
same,Potency,[10],inactive
same,outcome,[11],inactive
same,Potency,[12],inactive
same,Potency,[13],inactive
same,"activity, negative = cell killing",[14]; [19],-14%
same,"activity, negative = cell killing",[14]; [20],-22.7%
